The source made the active and inactive calls. How the source made its calls: active means hit-call score of the fitted dose curve at least 0.9, where 1 is the maximum; inactive means score below 0.9.
Test: CEETOX_H295R_MTT_cell_viability: Viability Assessment in the CeeTox HT-H295R MTT Assay (AID 2283718);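 on AC50: curve fitted both ways so AC50 may mark viability loss or gain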
Protocol: CEETOX_H295R is a cell-based, multiplexed-readout assay that uses H295R, a human adrenal gland cell line, with measurements taken at 48 hours after chemical dosing in a 96-well plate.CEETOX_H295R_MTT_cell_viability is one of 23 assay component(s) measured or calculated from the CEETOX_H295R assay. It is designed to make measurements of cell number, a form of viability reporter, as detected with […] signals by MTT cytotoxicity assay technology.The assay component endpoint CEETOX_H295R_MTT_cell_viability was analyzed with bidirectional fitting relation to DMSO as the negative control and baseline of activity. Using a type of viability reporter in the MTT cytotoxicity assay, gain or loss-of-signal activity can be used to monitor cellular processes to understand changes in proliferation. To generalize the intended target to other relatable targets, this assay endpoint is annotated to cell cycle, where the subfamily is proliferation.
Cell culture and media preparation procedures were conducted in accordance with OECD Test No. 456 guidelines, with minor modifications. H295R cells (ATCC CRL-2128) were expanded for 5 passages and frozen in batches in liquid nitrogen. Prior to the steroidogenesis assay, H295R cells were thawed and passed at least 4 times. The maximum passage was 10. Cells were maintained in a 1:1 mixture of DMEM/F12 supplemented with 5ml/L ITS+ Premix (BD Bioscience) and 12.5 ml/L Nu-Serum (BD Bioscience). After seeding cells into 96-well plates at 50-60% confluency, cells were allowed to adhere overnight. Prior to chemical testing, culture medium was replaced with 175 uL medium containing 10 uM forskolin to stimulate steroidogenesis for 48 hours. Following prestimulation, forskolin medium was replaced with medium containing test chemical solubilized in DMSO (ensuring a final concentration of 0.1% DMSO). Test chemicals were incubated for 48 hours, then the medium was removed and split into 2 vials containing approximately 75uL each, and stored at -80 C prior to hormone analysis. For steroid quantification, media samples were shipped to OpAns, LLC (Durham, NC) on dry ice, and samples were thawed to room temperature prior to liquid-liquid extraction. Steroid hormones were extracted from media samples using methyl tertbutyl ether (MTBE). An extra derivatization with dansyl chloride was included for estrogen (estrone and estradiol) detection only. Steroid hormones were separated by HPLC, eluted using a reverse phase C18 gradient with electrospray positive ionization, followed by quantification by tandem mass spectrometry (MS/MS). Data were acquired on a MassHunter Workstation Acquisition version B03.01 (Agilent Technologies, Inc.) and processed using MassHunter Quantitative Analysis for QQQ. Accuracy was determined for each hormone analyte from 3 standards to determine upper and lower limits of quantification (ULOQ and LLOQ, respectively) using a 7-point standard curve. Precision and accuracy of the extraction and quantification methods were calculated as the percent relative standard deviation (%RSD) of the spiked standards and percent spiked standard recovered, respectively. The goal was to achieve 100% accuracy (i.e., recover all spiked-in standard at quantification with minimal loss during run time) and good precision (i.e., have %RSD <15% to ensure reproducibility). Test medium was removed following chemical exposure, and cell viability was evaluated in the same wells by MTT. MTT procedures were as follows: after removal of test medium, 500 uL of 0.5 mg/ml of 3-[4,5-dimethylthiazol-2-y]2,5-diphenyltetrazoliumbromide solution was added to the cells. Following a 4-hour incubation at 37 C and 5% CO2 to allow formazan-crystal formation, the MTT solution was removed and blue formazan salt crystals were solubilized using 500uL anhydrous isopropanol with shaking for 20 minutes. Absorbance was read at 570 and 650nm using a Packard Fusion microplate reader. […]

Compound	outcome	AC50
C=CCOc1nc(OCC=C)nc(OCC=C)n1	inactive	
O=c1cc(-c2ccccc2)oc2cc(O)cc(O)c12	inactive	
COc1cc2ncnc(Nc3cccc(Cl)c3)c2cc1OC	inactive	
CC1(C)[C@H](C(=O)OCc2cccc(Oc3ccccc3)c2)[C@@H]1C=C(Cl)Cl	inactive	
Cc1ccc2n[nH]nc2c1	inactive	
Nc1ccc(F)c([N+](=O)[O-])c1	inactive	
Cc1ccc(C(C)C)cc1O	inactive	
CC(C)=CCCC(C)=CCCC(C)=CCO		54.2 µM (active)
Nc1cc([N+](=O)[O-])ccc1Cl	inactive	
CC1COc2ccccc2N1C(=O)C(Cl)Cl (centres undefined)		4.9 µM (active)
CC(C)c1cccc(O)c1	inactive	
NC(=O)Nc1ccc(Cl)cc1	inactive	
C=CC(C)(C)O	inactive	
c1ccc(CCCc2ccccn2)cc1	inactive	
O=C(O)c1ccc([N+](=O)[O-])cc1	inactive	
O=C(O)C[C@H](O)C[C@H](O)/C=C/c1c(C2CC2)nc2ccccc2c1-c1ccc(F)cc1	inactive	
CSc1nc(NC2CC2)nc(NC(C)(C)C)n1	inactive	
Cc1cccc(C)c1C	inactive	
CC1CC(OC(=O)c2ccccc2O)CC(C)(C)C1 (centres undefined)	inactive	

— PubChem BioAssay (EPA / NIEHS)
